Our source for the binding signal values is article PMC7862700, “An all-to-all approach to the identification of sequence-specific readers for epigenetic DNA modifications on cytosine”.

What all share (assay): DAPPL (digital affinity profiling via proximity ligation, sequencing); 10 mM Tris-HCl pH 7.5, 50 mM NaCl, 1 mM DTT, 4% glycerol, room temperature, 30 min; GST-TFs on glutathione beads, 16-mer random dsDNA library, 0.1% formaldehyde crosslink after washing; high values mean tight binding
Conditions in all cases: protein: recombinant; tags: N-terminal GST; dsDNA, one strand shown

In one assay the target is T1, ELK1 (Homo sapiens, UniProt P19419 1-428).
T1 sequence: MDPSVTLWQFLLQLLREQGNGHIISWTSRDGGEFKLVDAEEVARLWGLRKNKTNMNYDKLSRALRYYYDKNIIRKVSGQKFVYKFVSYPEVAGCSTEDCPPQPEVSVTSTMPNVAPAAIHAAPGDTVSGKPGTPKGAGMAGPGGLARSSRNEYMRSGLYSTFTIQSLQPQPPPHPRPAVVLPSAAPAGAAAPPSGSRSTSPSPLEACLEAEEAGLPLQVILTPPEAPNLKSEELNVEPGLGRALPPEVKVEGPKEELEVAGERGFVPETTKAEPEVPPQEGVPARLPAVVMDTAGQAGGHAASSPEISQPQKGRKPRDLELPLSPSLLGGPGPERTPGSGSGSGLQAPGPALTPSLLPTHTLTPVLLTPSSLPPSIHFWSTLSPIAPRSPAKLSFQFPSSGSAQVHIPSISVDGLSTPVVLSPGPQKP
In short, it runs like this:
(§1)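 Beads coated with glutathione captured GST-fused human transcription factors that had been expressed in yeast, and the factors were then given DNA barcodes and pooled with a tag-only sample. The pools were incubated with 200 nmole of a random double-stranded 16-mer DNA library in Tris/NaCl/DTT/glycerol buffer for 30 min at room temperature, washed, crosslinked with 0.1% formaldehyde and proximity-ligated with BsaI/T4 ligase at 37 °C for 1 h. PCR amplification and Illumina NextSeq500 sequencing came last. Binding signal is each hexamer's read frequency for a factor divided by its frequency for the tag-only sample.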

The target of a further assay is T2, GABPA (Homo sapiens, UniProt Q06546 1-454).
T2 sequence: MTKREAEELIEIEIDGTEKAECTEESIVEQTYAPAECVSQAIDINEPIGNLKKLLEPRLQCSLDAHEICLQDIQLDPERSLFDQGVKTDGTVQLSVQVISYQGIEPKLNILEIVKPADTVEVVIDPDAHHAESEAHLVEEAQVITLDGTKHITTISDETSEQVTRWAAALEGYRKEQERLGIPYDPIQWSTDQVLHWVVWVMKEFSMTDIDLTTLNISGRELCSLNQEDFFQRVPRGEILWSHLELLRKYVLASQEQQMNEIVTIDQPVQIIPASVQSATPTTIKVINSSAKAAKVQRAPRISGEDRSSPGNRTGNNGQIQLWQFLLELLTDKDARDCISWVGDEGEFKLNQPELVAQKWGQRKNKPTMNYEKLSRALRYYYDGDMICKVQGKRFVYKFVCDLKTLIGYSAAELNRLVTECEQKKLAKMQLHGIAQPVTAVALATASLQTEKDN
In short, it runs like this: as §1

In the next assay the target is ELF1 (Homo sapiens, UniProt P32519 1-619). In short, it runs like this: as §1
A further assay deals with T3, EHF (Homo sapiens, UniProt Q9NZC4 1-300).
T3 sequence: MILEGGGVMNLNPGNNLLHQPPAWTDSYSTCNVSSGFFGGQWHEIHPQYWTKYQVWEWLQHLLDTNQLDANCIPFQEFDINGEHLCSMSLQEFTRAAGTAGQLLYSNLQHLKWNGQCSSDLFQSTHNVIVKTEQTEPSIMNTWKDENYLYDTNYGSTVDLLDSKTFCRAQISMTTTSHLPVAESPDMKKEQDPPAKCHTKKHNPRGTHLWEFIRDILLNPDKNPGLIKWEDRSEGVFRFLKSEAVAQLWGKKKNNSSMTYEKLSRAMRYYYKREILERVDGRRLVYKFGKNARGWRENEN
In short, it runs like this: as §1

Another assay concerns the target SPIB (Homo sapiens, UniProt Q01892 1-262). In short, it runs like this: as §1
In another assay the target is T4, FEV (Homo sapiens, UniProt Q99581 1-238).
T4 sequence: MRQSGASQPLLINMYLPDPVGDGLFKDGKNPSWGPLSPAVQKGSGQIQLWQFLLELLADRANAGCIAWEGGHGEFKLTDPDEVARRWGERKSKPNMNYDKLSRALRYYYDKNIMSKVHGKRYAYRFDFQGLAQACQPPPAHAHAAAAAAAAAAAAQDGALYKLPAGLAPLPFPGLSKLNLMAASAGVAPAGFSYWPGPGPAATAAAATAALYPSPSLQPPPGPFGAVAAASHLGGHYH
In short, it runs like this:
as §1

For a further assay, the target named is ETV5 (Homo sapiens, UniProt P41161 1-510). In short, it runs like this: as §1
For the next assay, the target named is ELF4 (Homo sapiens, UniProt Q99607 1-663). In short, it runs like this:
as §1

For another assay, the target named is T5, ETV2 (Homo sapiens, UniProt O00321 1-342).
T5 sequence: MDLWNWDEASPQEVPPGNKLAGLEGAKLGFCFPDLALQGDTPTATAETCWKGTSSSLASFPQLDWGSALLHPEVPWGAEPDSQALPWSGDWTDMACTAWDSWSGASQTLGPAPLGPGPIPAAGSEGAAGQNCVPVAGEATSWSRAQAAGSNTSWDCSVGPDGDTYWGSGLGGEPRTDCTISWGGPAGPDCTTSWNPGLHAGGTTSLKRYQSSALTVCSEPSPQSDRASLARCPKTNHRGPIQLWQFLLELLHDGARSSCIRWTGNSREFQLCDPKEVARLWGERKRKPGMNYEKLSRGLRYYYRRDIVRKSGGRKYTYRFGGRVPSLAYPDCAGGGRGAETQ
In short, it runs like this: as §1

The next assay has as its target ETV1 (Homo sapiens, UniProt P50549 1-477). In short, it runs like this: as §1
The target of the next assay is T6, ERF (Homo sapiens, UniProt P50548 1-548).
T6 sequence: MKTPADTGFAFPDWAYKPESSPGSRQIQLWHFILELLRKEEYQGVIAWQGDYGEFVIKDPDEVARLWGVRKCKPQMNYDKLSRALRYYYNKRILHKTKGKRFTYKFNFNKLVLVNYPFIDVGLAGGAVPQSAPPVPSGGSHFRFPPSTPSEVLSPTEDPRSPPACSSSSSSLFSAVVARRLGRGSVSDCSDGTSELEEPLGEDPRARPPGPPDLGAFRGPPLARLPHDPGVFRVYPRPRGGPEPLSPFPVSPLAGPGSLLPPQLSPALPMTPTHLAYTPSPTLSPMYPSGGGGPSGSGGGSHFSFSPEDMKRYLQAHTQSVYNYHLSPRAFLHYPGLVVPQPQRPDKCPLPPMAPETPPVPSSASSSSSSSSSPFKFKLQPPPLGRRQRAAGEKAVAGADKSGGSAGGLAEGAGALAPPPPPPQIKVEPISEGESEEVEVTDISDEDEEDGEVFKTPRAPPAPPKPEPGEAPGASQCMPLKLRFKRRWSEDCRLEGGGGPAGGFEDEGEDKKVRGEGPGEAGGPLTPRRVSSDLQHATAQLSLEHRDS
In short, it runs like this:
as §1

A further assay concerns the target T7, ETS2 (Homo sapiens, UniProt P15036 1-469).
T7 sequence: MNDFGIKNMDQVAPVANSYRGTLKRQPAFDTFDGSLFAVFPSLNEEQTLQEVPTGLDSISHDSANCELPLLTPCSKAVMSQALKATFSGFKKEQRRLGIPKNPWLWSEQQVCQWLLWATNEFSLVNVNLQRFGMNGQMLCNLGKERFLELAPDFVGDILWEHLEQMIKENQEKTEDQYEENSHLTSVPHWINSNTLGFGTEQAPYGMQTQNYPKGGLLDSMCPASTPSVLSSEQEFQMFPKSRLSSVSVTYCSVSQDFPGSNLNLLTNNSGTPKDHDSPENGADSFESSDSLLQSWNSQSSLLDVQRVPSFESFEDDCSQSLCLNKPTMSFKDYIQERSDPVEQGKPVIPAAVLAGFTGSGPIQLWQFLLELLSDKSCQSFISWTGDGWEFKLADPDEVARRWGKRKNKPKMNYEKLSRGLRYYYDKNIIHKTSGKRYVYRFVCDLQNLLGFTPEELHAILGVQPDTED
In short, it runs like this: as §1

The target of another assay is T8, SPDEF (Homo sapiens, UniProt O95238 1-335).
T8 sequence: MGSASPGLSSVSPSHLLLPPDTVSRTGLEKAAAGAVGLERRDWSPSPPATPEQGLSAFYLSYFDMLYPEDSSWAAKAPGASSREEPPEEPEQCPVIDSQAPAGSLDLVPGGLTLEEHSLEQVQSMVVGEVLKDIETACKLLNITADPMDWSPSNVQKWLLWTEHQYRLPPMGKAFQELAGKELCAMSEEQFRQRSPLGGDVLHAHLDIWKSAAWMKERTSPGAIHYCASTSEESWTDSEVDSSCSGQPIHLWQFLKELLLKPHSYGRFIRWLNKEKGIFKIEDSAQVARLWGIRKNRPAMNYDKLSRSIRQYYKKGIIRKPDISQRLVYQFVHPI
In short, it runs like this: as §1

Another assay deals with T9, ETV3 (Homo sapiens, UniProt P41162-2 1-143).
T9 sequence: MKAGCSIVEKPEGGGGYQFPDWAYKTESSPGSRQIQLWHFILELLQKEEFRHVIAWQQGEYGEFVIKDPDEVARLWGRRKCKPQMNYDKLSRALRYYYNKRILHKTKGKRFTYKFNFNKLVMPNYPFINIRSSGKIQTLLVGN
In short, it runs like this: as §1

The target in another assay is T10, ERG (Homo sapiens, UniProt P11308 1-479).
T10 sequence: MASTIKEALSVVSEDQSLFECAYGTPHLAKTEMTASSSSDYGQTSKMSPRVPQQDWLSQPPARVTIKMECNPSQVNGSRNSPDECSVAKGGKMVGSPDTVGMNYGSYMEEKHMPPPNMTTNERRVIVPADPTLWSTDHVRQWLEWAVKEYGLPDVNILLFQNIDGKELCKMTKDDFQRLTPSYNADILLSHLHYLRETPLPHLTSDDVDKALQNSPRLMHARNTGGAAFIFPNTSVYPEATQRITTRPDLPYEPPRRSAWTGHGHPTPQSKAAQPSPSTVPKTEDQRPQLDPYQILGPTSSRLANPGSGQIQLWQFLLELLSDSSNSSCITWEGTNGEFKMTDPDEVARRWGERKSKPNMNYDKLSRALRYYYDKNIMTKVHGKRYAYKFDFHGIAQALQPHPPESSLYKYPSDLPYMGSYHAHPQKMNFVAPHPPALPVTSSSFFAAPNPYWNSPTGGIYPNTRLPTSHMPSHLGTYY
In short, it runs like this:
as §1

Chain of ELF4 (Q99607 whole entry): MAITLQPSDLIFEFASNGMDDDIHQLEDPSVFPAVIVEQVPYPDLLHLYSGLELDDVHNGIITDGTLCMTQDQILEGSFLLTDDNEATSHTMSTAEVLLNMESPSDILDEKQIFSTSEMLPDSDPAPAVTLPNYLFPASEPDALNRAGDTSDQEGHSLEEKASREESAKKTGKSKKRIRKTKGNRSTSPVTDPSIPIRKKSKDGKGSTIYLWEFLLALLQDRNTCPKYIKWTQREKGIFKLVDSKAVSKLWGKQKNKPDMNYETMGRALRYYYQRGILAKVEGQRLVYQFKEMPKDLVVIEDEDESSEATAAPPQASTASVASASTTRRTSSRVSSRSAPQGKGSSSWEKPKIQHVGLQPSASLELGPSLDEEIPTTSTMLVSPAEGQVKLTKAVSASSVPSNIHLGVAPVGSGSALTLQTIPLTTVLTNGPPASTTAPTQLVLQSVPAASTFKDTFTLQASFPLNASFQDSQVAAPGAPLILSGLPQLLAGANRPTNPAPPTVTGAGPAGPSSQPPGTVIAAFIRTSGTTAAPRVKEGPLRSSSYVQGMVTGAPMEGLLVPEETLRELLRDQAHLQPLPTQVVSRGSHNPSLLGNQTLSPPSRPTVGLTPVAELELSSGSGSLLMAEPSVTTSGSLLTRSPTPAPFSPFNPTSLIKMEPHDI
Chain of ETV5 (P41161 whole entry): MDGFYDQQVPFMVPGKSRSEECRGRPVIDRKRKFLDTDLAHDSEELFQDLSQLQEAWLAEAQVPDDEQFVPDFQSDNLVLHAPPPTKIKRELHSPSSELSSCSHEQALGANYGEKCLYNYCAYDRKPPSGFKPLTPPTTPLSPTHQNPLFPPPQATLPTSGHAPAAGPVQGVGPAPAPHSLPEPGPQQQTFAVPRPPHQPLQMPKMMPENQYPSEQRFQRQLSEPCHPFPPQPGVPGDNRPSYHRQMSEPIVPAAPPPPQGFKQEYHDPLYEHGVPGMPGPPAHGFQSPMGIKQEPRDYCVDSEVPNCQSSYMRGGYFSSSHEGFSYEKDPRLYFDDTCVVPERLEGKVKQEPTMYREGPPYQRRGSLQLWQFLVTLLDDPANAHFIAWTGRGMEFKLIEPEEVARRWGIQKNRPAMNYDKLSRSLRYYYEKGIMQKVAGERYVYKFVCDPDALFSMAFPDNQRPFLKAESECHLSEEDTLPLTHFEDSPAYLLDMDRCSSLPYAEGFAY
Chain of SPIB (Q01892 whole entry): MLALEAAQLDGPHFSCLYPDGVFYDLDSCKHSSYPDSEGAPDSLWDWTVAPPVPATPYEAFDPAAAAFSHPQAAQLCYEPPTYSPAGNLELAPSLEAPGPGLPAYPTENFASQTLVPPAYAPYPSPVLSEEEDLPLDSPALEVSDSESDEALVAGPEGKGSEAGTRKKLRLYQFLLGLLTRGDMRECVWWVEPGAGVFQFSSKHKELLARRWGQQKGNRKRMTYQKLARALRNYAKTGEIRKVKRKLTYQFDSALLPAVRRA
Chain of ETV1 (P50549 whole entry): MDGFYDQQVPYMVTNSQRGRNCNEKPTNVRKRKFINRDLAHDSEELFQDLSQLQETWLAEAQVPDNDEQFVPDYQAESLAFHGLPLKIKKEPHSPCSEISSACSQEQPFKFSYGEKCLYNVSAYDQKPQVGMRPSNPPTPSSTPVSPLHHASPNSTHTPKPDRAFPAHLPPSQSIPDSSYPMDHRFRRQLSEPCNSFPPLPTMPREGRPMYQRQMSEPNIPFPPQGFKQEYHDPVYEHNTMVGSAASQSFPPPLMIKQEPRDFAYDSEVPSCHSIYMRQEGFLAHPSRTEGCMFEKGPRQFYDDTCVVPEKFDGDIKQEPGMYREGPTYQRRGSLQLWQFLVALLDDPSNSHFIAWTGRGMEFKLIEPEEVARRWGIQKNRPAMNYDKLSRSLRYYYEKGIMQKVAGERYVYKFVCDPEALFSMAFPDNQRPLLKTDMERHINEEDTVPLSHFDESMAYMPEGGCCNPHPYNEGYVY
Chain of ELF1 (P32519 whole entry): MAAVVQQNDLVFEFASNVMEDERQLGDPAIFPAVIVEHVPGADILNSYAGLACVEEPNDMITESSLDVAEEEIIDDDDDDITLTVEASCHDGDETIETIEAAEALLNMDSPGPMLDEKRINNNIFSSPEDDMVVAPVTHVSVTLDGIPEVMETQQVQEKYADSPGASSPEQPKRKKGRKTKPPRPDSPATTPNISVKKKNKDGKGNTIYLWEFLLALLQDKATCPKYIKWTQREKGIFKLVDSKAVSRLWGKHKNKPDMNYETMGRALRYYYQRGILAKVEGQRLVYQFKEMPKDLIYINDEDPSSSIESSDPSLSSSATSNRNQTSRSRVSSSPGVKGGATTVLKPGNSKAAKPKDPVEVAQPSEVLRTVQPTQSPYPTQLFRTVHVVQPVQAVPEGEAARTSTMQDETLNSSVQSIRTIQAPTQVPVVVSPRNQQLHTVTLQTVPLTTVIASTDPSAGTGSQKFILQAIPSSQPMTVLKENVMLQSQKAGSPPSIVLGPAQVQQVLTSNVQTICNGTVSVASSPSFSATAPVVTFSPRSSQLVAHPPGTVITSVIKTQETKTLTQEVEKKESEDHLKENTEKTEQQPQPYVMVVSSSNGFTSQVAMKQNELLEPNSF

ATAGCC: the binding signal in the assay with ELK1 was 1.08 fold enrichment (6-mer frequency, TF over GST control); in the assay with GABPA, 1.11 fold enrichment (6-mer frequency, TF over GST control); with ELF1 it was 1.05 fold enrichment (6-mer frequency, TF over GST control); with EHF, 1.1 fold enrichment (6-mer frequency, TF over GST control); with SPIB, 1.04 fold enrichment (6-mer frequency, TF over GST control); with FEV, 1.1 fold enrichment (6-mer frequency, TF over GST control). Also, the binding signal was 1.1 fold enrichment (6-mer frequency, TF over GST control) in the assay with ETV5; 1.1 fold enrichment (6-mer frequency, TF over GST control) in the assay with ELF4; 1 fold enrichment (6-mer frequency, TF over GST control) in the assay with ETV2; 1.03 fold enrichment (6-mer frequency, TF over GST control) with ETV1; 1.1 fold enrichment (6-mer frequency, TF over GST control) with ERF; 1.07 fold enrichment (6-mer frequency, TF over GST control) with ETS2. Also, the binding signal is 1.08 fold enrichment (6-mer frequency, TF over GST control) in the assay with SPDEF and 1.06 fold enrichment (6-mer frequency, TF over GST control) with ETV3.

Take GGTCAC: the binding signal was 1.02 fold enrichment (6-mer frequency, TF over GST control) with ELK1; 1.06 fold enrichment (6-mer frequency, TF over GST control) in the assay with GABPA; 1.01 fold enrichment (6-mer frequency, TF over GST control) with ERG; 1.04 fold enrichment (6-mer frequency, TF over GST control) in the assay with EHF; 1.02 fold enrichment (6-mer frequency, TF over GST control) with SPIB; 1.04 fold enrichment (6-mer frequency, TF over GST control) in the assay with FEV. Also, the binding signal is 1 fold enrichment (6-mer frequency, TF over GST control) in the assay with ETV5; 1.03 fold enrichment (6-mer frequency, TF over GST control) in the assay with ELF4; 1.15 fold enrichment (6-mer frequency, TF over GST control) with ETV2; 1.02 fold enrichment (6-mer frequency, TF over GST control) with ETV1; 1.05 fold enrichment (6-mer frequency, TF over GST control) with SPDEF.
